Inconclusive results are not listed. The source made the active and inactive calls. Calls follow the shape of the dose curve; as a rule, active = well fitted inhibition curve with a large enough effect; inconclusive = small, poorly fitted or top-dose-only effect; inactive = flat fitted curve, though single readings scatter.
Legend:
Experiment in all cases: qHTS profiling for inhibitors of Plasmodium falciparum proliferation (AID 504749); also: nearly all actives have a fitted effect of over 60% in size
Details in all cases: P. falciparum in erythrocytes, SYBR Green DNA, 72 h; series mostly up to 28.7 µM
CP260 = test system: CP260
Summary of the method: (§1)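 Three-day growth assay of blood-stage parasites in erythrocytes (0.3% parasitemia, 2.5% hematocrit) at 37 C, 5% CO2, quantified by SYBR Green DNA staining after overnight detergent lysis.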

CP262 = test system: CP262
Summary of the method: as §1

CP265 = test system: CP265
Summary of the method: as §1

CP266 = test system: CP266
Summary of the method: as §1

CP268 = test system: CP268
Summary of the method: as §1

CP269 = test system: CP269
Summary of the method: as §1

CP286 = test system: CP286
Summary of the method: as §1

CP291 = test system: CP291
Summary of the method: as §1

CP297 = test system: CP297
Summary of the method: as §1

CP305 = test system: CP305
Summary of the method: as §1

CP315 = test system: CP315
Summary of the method: as §1

CP325 = test system: CP325
Summary of the method: as §1

CP329 = test system: CP329
Summary of the method: as §1

CP335 = test system: CP335
Summary of the method: as §1

DFO2036 = test system: DFO2036
Summary of the method: as §1

DIV14 = test system: DIV14
Summary of the method: as §1

DIV17 = test system: DIV17
Summary of the method: as §1

DIV30 = test system: DIV30
Summary of the method: as §1

Dd2 = test system: Dd2
Summary of the method: as §1

ECU = test system: ECU
Summary of the method: as §1

FAB9 = test system: FAB9
Summary of the method: as §1

GB4 = test system: GB4
Summary of the method: as §1

HB3 = test system: HB3
Summary of the method: as §1

ICS = test system: ICS
Summary of the method: as §1

N140 = test system: N140
Summary of the method: as §1

P93_24 = test system: P93_24
Summary of the method: as §1

P94_40 = test system: P94_40
Summary of the method: as §1

PAD = test system: PAD
Summary of the method: as §1

PC15 = test system: PC15
Summary of the method: as §1

PC26 = test system: PC26
Summary of the method: as §1

PC49 = test system: PC49
Summary of the method: as §1

SC27B = test system: SC27B
Summary of the method: as §1

TAB109 = test system: TAB109
Summary of the method: as §1

TAB113 = test system: TAB113
Summary of the method: as §1

TAB165 = test system: TAB165
Summary of the method: as §1

Measured: Potency
Potency is read from the fitted curve at half-maximal effect.

CC(C)C[C@@H](NC(=O)[C@H](Cc1ccccc1)NC(=O)c1cnccn1)B(O)O
active: CP260 112 nM | CP262 95.3 nM | CP265 112 nM | CP266 169 nM | CP268 95.3 nM | CP269 135 nM | CP286 63.1 nM | CP291 135 nM | CP297 269 nM | CP305 675 nM | CP315 190 nM | CP325 135 nM | CP329 95.3 nM | CP335 95.3 nM | DFO2036 100 nM | DIV14 426 nM | DIV17 301 nM | DIV30 190 nM | Dd2 100 nM | ECU 126 nM | FAB9 141 nM | GB4 107 nM | HB3 79.4 nM | ICS 44.7 nM | N140 70.8 nM | P93_24 79.4 nM | P94_40 112 nM | PAD 112 nM | PC15 79.4 nM | PC26 213 nM | PC49 141 nM | SC27B 100 nM | TAB109 35.5 nM | TAB113 100 nM | TAB165 112 nM

Reference: PubChem BioAssay (NCATS)
